PubChem BioAssay (Tox21)
Inconclusive results are not listed. Active and inactive are the calls of the source. Unless noted, the call rests on the fitted dose curve; in most records, active means well fitted curve in the direction sought with a large enough effect in the repeat runs; inconclusive means weak or mixed curves; inactive means no such curve, though single readings can be large; an effect the other way counts as inactive or inconclusive.

How the values were obtained:
[1] = qHTS assay for small molecule agonists of the p53 signaling pathway (AID 651631; calls by dose curve; further: nearly all actives have a fitted effect of over 15% in size)
How it was run: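 Stably transfected HCT-116 cells (beta-lactamase behind p53 response elements) get compounds after a 5 h settling period; 16 h later at 37 °C, FRET substrate is loaded and fluorescence read after 2 h.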

[2] = qHTS assay for small molecules that induce genotoxicity in human embryonic kidney cells expressing luciferase-tagged ATAD5 (AID 651632); further: nearly all actives have a fitted effect of over 15% in size
How it was run: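 Cells were seeded at 2,000 per well, dosed with compound, and incubated 16 hr at 37C in 5% CO2. Luciferase activity was then quantified after a 30 min room-temperature incubation with Amplite.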

[3] = qHTS assay for small molecules that induce genotoxicity in human embryonic kidney cells expressing luciferase-tagged ATAD5 - cell viability (AID 651634; calls by dose curve; further: nearly all actives have a fitted effect of over 25% in size)
How it was run: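 Cells (HEK293T, luciferase-tagged ATAD5) are seeded at 2,000 per well, dosed with compound or DMSO vehicle, and incubated 15.5 hr at 37C and 5% CO2. CellTiter-Fluor is added for 30 min before fluorescence is measured.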

[4] = qHTS assay for small molecule disruptors of the mitochondrial membrane potential - cell viability (AID 720634; calls by dose curve;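 further: human HepG2 liver cancer cells; series mostly up to about 83 µM; nearly all actives have a fitted effect of over 20% in size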)
How it was run: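 Cytotoxicity was measured by ATP quantitation in HepG2 wells that had first been treated with compound for 1 hr and stained with m-MPI dye; CellTiter-Glo incubation was 30 min at room temperature.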

[5] = qHTS assay to test for compound auto fluorescence at 590 nm (red) in HepG2 cells (AID 720674)
How it was run: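 Seeding: 2,000 HepG2 cells/well, MEM/10% FBS, overnight 37 C. Dosing: compound vs DMSO. Incubation: 1 hr, 37 C, 5% CO2. Read: fluorescence 540 ex/590 em, Rose Bengal sodium as red reference.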

[6] = qHTS assay to test for compound auto fluorescence at 535 nm (green) in HepG2 cells (AID 720675)
[7] = qHTS assay to test for compound auto fluorescence at 460 nm (blue) in HEK293 cells (AID 720678)
How it was run: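 Measured: blue fluorescence (Ex 405/Em 460 nm) of compound-treated HEK293 cells, incubated overnight at 37C with 5% CO2 and scaled to triamterene equivalents.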

[8] = qHTS assay to test for compound auto fluorescence at 590 nm (red) in HEK293 cells (AID 720679)
How it was run: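 Using HEK293 cells at 2,000 per well, the screen added 23 nL of each compound after cell attachment and incubated overnight (37C, 5% CO2). The plate reader then captured red-label fluorescence, Ex/Em 540/590nm.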

[9] = qHTS assay to test for compound auto fluorescence at 535 nm (green) in HEK293 cells (AID 720680)
[10] = qHTS assay to test for compound auto fluorescence at 460 nm (blue) in HEK293 cell free culture (AID 720681)
How it was run: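 Compounds were added to cell-free DMEM with 10% FBS and fluorescence read directly. The blue channel used 405 nm excitation and 460 nm emission, with triamterene as the reference fluorophore.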

[11] = qHTS assay to test for compound auto fluorescence at 535 nm (green) in HEK293 cell free culture (AID 720682)
How it was run: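 Using fluorescein as calibrant, autofluorescence was quantified at 485/535 nm in cell-free DMEM containing 10% FBS after pintool addition of compound or vehicle.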

[12] = qHTS assay to test for compound auto fluorescence at 590 nm (red) in HEK293 cell free culture (AID 720683)
How it was run: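 Cell-free wells of DMEM with 10% FBS received compound, and intrinsic fluorescence was read at excitation/emission 540/590 nm. Values expressed as equivalence to Rose Bengal sodium.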

[13] = qHTS assay to test for compound auto fluorescence at 590 nm (red) in HepG2 cell free culture (AID 720684)
How it was run: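 Auto fluorescence equivalency versus Rose Bengal sodium, red channel Ex/Em 540/590 nm; compounds in cell-free MEM/10% FBS; DMSO vehicle control.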

[14] = qHTS assay to test for compound auto fluorescence at 460 nm (blue) in HepG2 cell free culture (AID 720685)
How it was run: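 Cell-free plates of MEM plus 10% FBS received 23 nL compound or DMSO vehicle; blue-channel (405/460 nm) intensity scored against triamterene as reference fluorophore.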

[15] = qHTS assay to test for compound auto fluorescence at 535 nm (green) in HepG2 cell free culture (AID 720686)
[16] = qHTS assay to test for compound auto fluorescence at 460 nm (blue) in HepG2 cells (AID 720687)
How it was run: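 HepG2 cells in MEM with 10% FBS, attached overnight at 37 C, were exposed to compound or DMSO for 1 hr at 37 C, 5% CO2. Blue fluorescence was read at 405/460 nm, with triamterene as reference fluorophore.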

[17] = target: Glucocorticoid receptor (Homo sapiens) (UniProt P04150); assay: qHTS assay to identify small molecule agonists of the glucocorticoid receptor (GR) signaling pathway (AID 720691; active means well fitted activation curve with a large enough effect in the signal ratio in the repeat runs, not every such curve was filed as active; the % refers to the signal ratio; further: potency means the concentration at half of the fitted maximal effect)
Sequence of Glucocorticoid receptor (Homo sapiens) (P04150 whole entry, looked up): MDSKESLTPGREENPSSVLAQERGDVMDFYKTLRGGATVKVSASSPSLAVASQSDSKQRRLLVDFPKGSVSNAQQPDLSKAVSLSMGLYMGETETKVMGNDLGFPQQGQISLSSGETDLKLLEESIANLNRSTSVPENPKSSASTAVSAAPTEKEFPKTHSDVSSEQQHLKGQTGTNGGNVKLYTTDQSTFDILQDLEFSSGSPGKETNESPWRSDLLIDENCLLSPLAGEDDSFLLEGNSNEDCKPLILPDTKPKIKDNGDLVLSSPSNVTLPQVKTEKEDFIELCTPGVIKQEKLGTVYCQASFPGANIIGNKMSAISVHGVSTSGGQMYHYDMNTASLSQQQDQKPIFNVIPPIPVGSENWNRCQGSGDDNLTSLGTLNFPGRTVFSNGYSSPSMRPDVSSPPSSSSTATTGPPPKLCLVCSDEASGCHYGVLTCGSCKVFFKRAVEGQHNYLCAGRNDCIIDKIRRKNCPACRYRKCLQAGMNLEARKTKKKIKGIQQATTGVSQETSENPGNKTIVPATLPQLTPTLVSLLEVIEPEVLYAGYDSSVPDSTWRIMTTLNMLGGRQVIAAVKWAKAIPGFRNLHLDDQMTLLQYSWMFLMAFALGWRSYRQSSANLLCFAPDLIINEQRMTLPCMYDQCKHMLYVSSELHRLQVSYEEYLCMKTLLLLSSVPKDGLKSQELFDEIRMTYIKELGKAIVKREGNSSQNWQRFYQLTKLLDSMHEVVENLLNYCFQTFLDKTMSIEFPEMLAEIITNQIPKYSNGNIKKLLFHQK
How it was run: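 Steps: seed GR-bla HeLa cells, incubate 4 h at 37 C/5% CO2; pin-transfer DMSO-dissolved compounds; incubate 18 h at 37 C; add LiveBLAzer B/G FRET substrate; after 2 h at room temperature, measure fluorescence.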

[18] = target: Glucocorticoid receptor (Homo sapiens) (UniProt P04150); assay: qHTS assay to identify small molecule antagonists of the glucocorticoid receptor (GR) signaling pathway (AID 720692; active means well fitted inhibition curve with a large enough effect in the signal ratio in the repeat runs, not every such curve was filed as active; the % refers to the signal ratio; further: potency means the concentration at half of the fitted maximal effect)
How it was run: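 Antagonism was scored as loss of dexamethasone-driven (5 nM final) reporter signal in HeLa cells bearing a glucocorticoid response element–beta-lactamase construct, after 18 h compound exposure at 37 C and 2 h FRET substrate loading.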

[19] = qHTS assay for small molecule agonists of the p53 signaling pathway - cell viability (AID 651633; calls by dose curve;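 further: p53RE-bla HCT reporter cells with a stable beta-lactamase p53 reporter; series mostly up to about 83 µM; nearly all actives have a fitted effect of over 30% in size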)
How it was run: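 p53RE-bla cells were treated with compound for 16 hours at 37 C. Cytotoxicity was then measured as CellTiter-Glo luminescence after 30 min at room temperature.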

[20] = qHTS assay for small molecule disruptors of the mitochondrial membrane potential (AID 720635); further: potency means the concentration at half of the fitted maximal effect
How it was run: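 HepG2 cells exposed to compound 1 hr at 37C, then Mito-MPS dye 30 min. Ratio read of aggregate (540/590 nm) versus monomer (490/535 nm) fluorescence.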
On the % scale 0 is the no-effect control and ±100 the full control effect.

O=C(O)C1CCC(C(=O)O)CC1 (centres undefined)
inactive: Potency [1] | Potency [2] | Potency [3] | Potency [4] | outcome [5] | outcome [6] | Potency [7] | outcome [8] | outcome [9] | Potency [10] | outcome [11] | outcome [12] | outcome [13] | Potency [14] | outcome [15] | Potency [16] | Potency [17] | Potency [18]

Oc1ccc2c(c1)OCO2
inactive: Potency [1] | Potency [2] | Potency [19] | Potency [4] | Potency [20] | outcome [5] | outcome [6] | Potency [7] | outcome [8] | outcome [9] | Potency [10] | outcome [11] | outcome [12] | outcome [13] | Potency [14] | Potency [16] | Potency [17]

CCCCCCCCCC=O
inactive: Potency [1] | Potency [2] | Potency [3] | Potency [4] | outcome [5] | outcome [6] | Potency [7] | outcome [8] | outcome [9] | Potency [10] | outcome [12] | outcome [13] | Potency [14] | outcome [15] | Potency [16]

CC1(C)[C@H]2CC[C@]1(C)[C@H](O)C2
inactive: Potency [1] | Potency [2] | Potency [19] | Potency [4] | Potency [20] | outcome [5] | Potency [7] | outcome [8] | outcome [9] | Potency [10] | outcome [12] | outcome [13] | Potency [14] | Potency [16] | Potency [17] | Potency [18]

CC1=CCC(C(C)C)C=C1 (centres undefined)
inactive: Potency [1] | Potency [2] | Potency [19] | outcome [5] | outcome [6] | Potency [7] | outcome [8] | outcome [9] | Potency [10] | outcome [11] | outcome [12] | outcome [13] | Potency [14] | Potency [16]

CC/C(=C\C(=N/O)C(N)=O)C(C)[N+](=O)[O-] (centres undefined)
inactive: Potency [1] | Potency [2] | Potency [3] | Potency [4] | Potency [20] | outcome [5] | outcome [6] | Potency [7] | outcome [8] | outcome [9] | Potency [10] | outcome [11] | outcome [12] | outcome [13] | Potency [14] | outcome [15] | Potency [16] | Potency [17]

Cn1c(N)nc2nc[nH]c2c1=O
inactive: Potency [1] | Potency [2] | Potency [3] | Potency [4] | Potency [20] | outcome [5] | outcome [6] | Potency [7] | outcome [8] | outcome [9] | Potency [10] | outcome [11] | outcome [12] | outcome [13] | Potency [14] | outcome [15] | Potency [16] | Potency [17]

CCCCOc1cc(C(=O)OCCN(CC)CC)ccc1N
inactive: Potency [1] | Potency [2] | Potency [3] | Potency [4] | fluorescence, relative to Rose Bengal [5] -0.373% [at 18.6 µM] | fluorescence, % of fluorescein control [6] -0.0083% [at 18.6 µM] | fluorescence, % of triamterene [7] 0.0068% [at 18.6 µM] | fluorescence, % of fluorescent control [8] 0.112% [at 18.6 µM] | fluorescence, % of fluorescein [9] 0.0482% [at 18.6 µM] | fluorescence, % of fluorescent control [10] -0.116% [at 18.6 µM] | fluorescence, % of fluorescent control [12] -0.0563% [at 18.6 µM] | fluorescence, % of Rose Bengal [13] 0.59% [at 18.6 µM] | fluorescence, % of fluorescent control [16] -0.135% [at 18.6 µM] | Potency [17]

CCC(C)N(C)C(=O)c1cc2ccccc2c(-c2ccccc2Cl)n1 (centres undefined)
inactive: Potency [1] | Potency [2] | Potency [4] | Potency [20] | outcome [5] | outcome [6] | Potency [7] | outcome [8] | outcome [9] | Potency [10] | outcome [11] | outcome [12] | outcome [13] | Potency [14] | outcome [15] | Potency [16]

CC(C)(C)c1ccc(OCC2CO2)cc1 (centres undefined)
inactive: Potency [2] | Potency [19] | Potency [3] | Potency [4] | Potency [20] | outcome [5] | outcome [6] | Potency [7] | outcome [8] | outcome [9] | Potency [10] | outcome [11] | outcome [12] | outcome [13] | Potency [14] | outcome [15] | Potency [16] | Potency [17]

CCN(CC)CCOC(=O)C1(c2ccccc2)CCCC1
inactive: Potency [1] | Potency [2] | Potency [3] | outcome [5] | Potency [7] | outcome [8] | outcome [9] | Potency [10] | outcome [11] | outcome [12] | outcome [13] | Potency [14] | outcome [15] | Potency [16]

O=C(O)[C@@H]1[C@H]2C[C@H]3c4[nH]c5ccccc5c4CCN3C[C@@H]2CC[C@@H]1O
active: Potency [20] 11.4 µM
inactive: Potency [2] | Potency [19] | Potency [3] | Potency [4] | fluorescence, relative to Rose Bengal [5] 0.127% [at 18.6 µM] | fluorescence, % of fluorescein control [6] 0.513% [at 18.6 µM] | fluorescence, % of triamterene [7] 4.22% [at 18.6 µM] | fluorescence, % of fluorescent control [8] -0.335% [at 18.6 µM] | fluorescence, % of fluorescein [9] -0.047% [at 18.6 µM] | fluorescence, % of fluorescent control [10] 4.98% [at 18.6 µM] | activity change [11] -0.0263% [at 18.6 µM] | fluorescence, % of fluorescent control [12] 0.0861% [at 18.6 µM] | fluorescence, % of Rose Bengal [13] -0.199% [at 18.6 µM] | fluorescence, % of fluorescent control [14] 4.25% [at 18.6 µM] | fluorescence, % of fluorescein control [15] 0.287% [at 18.6 µM] | fluorescence, % of fluorescent control [16] 5.05% [at 18.6 µM] | Potency [18]

CC(=O)[C@@]1(O)CC[C@H]2[C@@H]3C[C@H](C)C4=CC(=O)CC[C@]4(C)[C@H]3CC[C@@]21C
active: Potency [17] 0.0849 µM
inactive: Potency [1] | Potency [2] | Potency [3] | Potency [4] | outcome [5] | Potency [7] | outcome [8] | outcome [9] | Potency [10] | outcome [11] | outcome [12] | outcome [13] | Potency [14] | Potency [16]

CCN1CCC[C@H]1CNC(=O)c1c(OC)ccc(Br)c1OC
inactive: Potency [2] | Potency [19] | Potency [3] | Potency [4] | Potency [20] | outcome [5] | outcome [6] | Potency [7] | outcome [8] | outcome [9] | Potency [10] | outcome [11] | outcome [12] | outcome [13] | Potency [14] | outcome [15] | Potency [16]

CCOc1ccc(NC(=O)CC(C)=O)cc1
inactive: Potency [2] | Potency [19] | Potency [3] | Potency [4] | Potency [20] | outcome [5] | outcome [6] | Potency [7] | outcome [8] | outcome [9] | Potency [10] | outcome [11] | outcome [12] | outcome [13] | outcome [15] | Potency [16] | Potency [17] | Potency [18]

CC(C)(C)c1cc(CO)cc(C(C)(C)C)c1O
inactive: Potency [2] | Potency [19] | Potency [3] | Potency [4] | outcome [5] | outcome [6] | Potency [7] | outcome [8] | outcome [9] | Potency [10] | outcome [11] | outcome [12] | outcome [13] | Potency [14] | outcome [15] | Potency [16]
active: Potency [20] 49.5 µM | Potency [18] 44.5 µM
